System: human monocyte-derived macrophages (polarized)
Assay: cell shape (eccentricity) Z-score vs DMSO control; higher = more elongated, M2-like morphology
Conditions: 5 µM; 24 h; macrophage state: M2-polarized (IL-4 + IL-13), cytokines present during treatment
Protocol: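 Primary-screen hits were rescreened on polarized hMDMs with the differentiating cytokines (IL-4 + IL-13 or IFNg + TNFa) kept in the medium during treatment with compound at 5 uM for 24 h. The eccentricity Z-score vs DMSO wells is averaged over experiments.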

Row | SMILES | cell shape (Z-score)
1 | C[C@@H]1O[C@@H](O[C@@H]2[C@@H](O)[C@H](OC(=O)[C@]34CCC(C)(C)CC3C3=CCC5[C@@]6(C)CC[C@H](OC7OC(CO)C(OC8OCC(O)C(O)C8O)C(O)C7O)C(C)(C)C6CC[C@@]5(C)[C@]3(C)CC4O)O[C@H]2CO)[C@H](O)[C@H](O)[C@H]1O[C@H]1OC[C@](O)(CO)[C@H]1O (stereo partly drawn) | -4.86
2 | COc1ccc(C[C@H](N)C(=O)N[C@H]2[C@@H](O)[C@H](n3cnc4c(N(C)C)ncnc43)O[C@@H]2CO)cc1 | -12.5
3 | C=C1C(=O)O[C@@H]2C3=C(C)CC[C@]34O[C@@H](C[C@@H]4C)[C@H]12 | 13
4 | Cc1nc(Nc2n[nH]c3c2CN(C(=O)N[C@H](CN(C)C)c2ccccc2)C3(C)C)c2sccc2n1 | -7.51
5 | COCCCOc1ccnc(C[S+]([O-])c2nc3ccccc3[nH]2)c1C (stereo not drawn) | 1.52
6 | O=C1c2ccc(Nc3ccc(F)cc3F)cc2CCc2ccc(OC[C@H](O)CO)cc21 | 2.03
7 | COC(=O)Nc1nc2ccc(SC(C)C)cc2[nH]1 | 0.135
8 | CCCCCCCCc1ccc(CCC(N)(CO)CO)cc1 | -15.5
